Bioassay records from PubChem BioAssay.
aSyn UTR act – Activators working through SNCA 5'UTR binding (MLPCN); 300,000 tested, 7.1% active; alpha-synuclein 5'UTR reporter, activators screen; activity score, % (tested at 7.5 µM), hits read low; in the data active = activity score below about -60%
Starred values were filed as active, the others as inactive. These entries were drawn from the full list.

SMILES	aSyn UTR act
CCOc1cc(/C=C2/SC(=S)N(C)C2=O)ccc1Oc1ccc([N+](=O)[O-])cc1[N+](=O)[O-]	-62*
COc1ccc(NC(=O)CSC2CCCCC2)cc1	-158*
O=C(/C=C/c1cccnc1)c1cccc(O)c1	-88*
O=C(N/N=C/c1ccsc1)c1ccccn1	-92*
CCOc1c(OC(C)=O)ccc(/C=C/c2ccc3cccc(OC(C)=O)c3n2)c1[N+](=O)[O-]	-378*
COc1ccccc1CCNC(=O)c1ccoc1C	-72*
O=[N+]([O-])c1cc(CN2CCN(c3ccccc3)CC2)c(O)c2ncccc12	82
CCCn1cnc2cc(NC(=O)c3cccs3)ccc21	-113*
COc1cc(C=O)ccc1OCCCOc1ccccc1[N+](=O)[O-]	-95*
Cc1cccc(/C=C/C(=O)c2ccc(N3CCOCC3)cc2)c1	-114*
C=CCNC(=O)N1CCCC(C(=O)c2cccc(OC(C)C)c2)C1 (configuration not stated)	-89*
COc1cccc(CNc2ccc3c(c2)ncn3C(C)C)c1OC	-87*
O=C(Nc1ccccn1)c1ccco1	-100*
CC1CC2(C)Oc3ccccc3CC2C(C)C1CNCCCN(C)C (configuration not stated)	106
CC(=O)NNc1ncnc2c1cnn2-c1ccc(C)c(Cl)c1	-69*
CCCN1C(=O)/C(=C2\SC(N3CCCCC3)=NC2=O)c2ccccc21	-159*
Cc1cc(C)n2nc(-c3cccc(Br)c3)cc2n1	-114*
CC(C)(C)SCCNC(=O)/C=C/c1ccc(F)cc1	-68*
O=[N+]([O-])c1cccc(/C=C/c2ccncc2)c1	-65*
O=C(O)c1ccc(N=Nc2c(O)[nH]c3ccc(Br)cc23)cc1	-188*
NC(=O)C1CCCN(C(=S)Nc2cccc3ccccc23)C1 (configuration not stated)	-90*
Cc1ccc(NC(=O)CCNC(=O)c2ccc(Cl)cc2)nc1	-80*
O=C(NC(=S)Nc1ccc(N2CCOCC2)cc1)c1cccs1	-126*
CCOC(=O)C(C)n1cnc2c(cnn2-c2ccc(Cl)cc2)c1=O (configuration not stated)	-135*
C=CCn1c(SCc2c(C)noc2C)nc2sc3c(c2c1=O)CCCCC3	65
SMILES	aSyn UTR act
c1ccc(COc2ccc(Nc3ncnc4nc[nH]c34)cc2)cc1	-85*
CC(C)OC(=O)/C(C#N)=C/c1ccc(-c2ccc(SC(F)F)cc2)o1	-88*
Cc1ccc(N=Cc2ccc(N(C)C)cc2)cc1C	-123*
O=C1c2ccccc2NC(c2ccc3c(c2)OCO3)N1O (configuration not stated)	-121*
C1=C(CCNc2ncnc3nc[nH]c23)CCCC1	-116*
Cc1nn(CCOc2ccccc2)c(=O)n1-c1c(F)cccc1F	-108*
O=[N+]([O-])c1ccccc1-c1nc(-c2ccc(Br)o2)no1	-266*
COc1cccc(/C=N/NC(=O)c2ccoc2C)c1O	-71*
CC(C)(C)c1csc(NC(=O)c2cccs2)n1	-84*
COc1ccc(CCOC(=O)c2ccc(N)c([N+](=O)[O-])c2)cc1	-73*
Cc1sc(NC(=O)c2sc3nc4c(C)cccc4cc3c2N)c(C#N)c1C	-119*
O=C(N/N=C\c1ccc(Oc2ccccc2)cc1)c1csnn1	-96*
c1ccc(SCc2nc(-c3ccccn3)no2)cc1	-146*
Cc1ccc(N=Nc2ccc3ccccc3c2O)cc1	61
O=C(O)c1ccc(N/N=C/C2=Cc3ccccc3OC2)cc1	-136*
CC(C)(C)OC(=O)N/N=C/c1ccc(Br)cc1	-132*
CC(/C=N/NC(=O)c1ccccn1)=C\c1ccco1	-75*
O=c1oc(Nc2cccc(F)c2)nc2ccccc12	-64*
Cc1ccc(C(=O)O/N=C(\N)c2ccccn2)cc1	65
COC(=O)c1ccc(NC(=S)Nc2ccccc2)cc1	-131*
COc1ccc(-c2cc(=O)c3ccccc3o2)cc1	-216*
COc1ccc(NC(=O)c2cccc([N+](=O)[O-])c2)cc1	-105*
COc1cccc(OCc2cc(C(=O)N(C)CCOc3ccc(C)cc3)no2)c1	-133*
Cc1ccc(/C=C/C(=O)c2ccc(N3CCOCC3)cc2)s1	-133*
CSc1cccc(NC(=O)/C=C/c2ccccc2)c1	-226*
SMILES	aSyn UTR act
O=C(O)CCCN1C(=O)/C(=C\c2ccc(-c3nc4ccccc4s3)o2)SC1=S	-83*
Cc1ccc(C(=O)Oc2ccc(/C=C3\C(=N)N4N=C(N5CCOCC5)SC4=NC3=O)cc2)cc1	-62*
COc1cc(/C=C/c2nc3ccccc3c(=O)[nH]2)cc(OC)c1OC	-84*
Cc1cc(C(=O)CSc2ncccn2)c(C)n1-c1cccc(F)c1	-84*
O=C(N/N=C/C(Br)=C/c1ccccc1)C(O)c1ccccc1 (configuration not stated)	-74*
COc1ccc(OCc2cccc(C(=O)O)c2)cc1	128
O=C(Nc1cccc2nsnc12)c1ccc2c(c1)OCO2	-110*
C=COC(=O)c1sc2nc(C)cc(C)c2c1N	-62*
Cc1ccc(/C=C/C(=O)c2ccccc2O)cc1	-121*
c1ccc2oc(CCc3nc4ccccc4o3)nc2c1	-99*
CC(C)C(NC(=O)C1CCCCC1)C(=O)Nc1ccc2c(c1)OCCO2 (configuration not stated)	-66*
Cc1cc(Cl)ccc1OCC(=O)N1C(C)CCCC1C (configuration not stated)	-62*
COc1cccc(C(=O)NNC(=S)NC2CCCCC2)c1	-64*
Cc1ccc(C(=O)N2CCN(c3ccc(NC(=S)NC(=O)c4cccs4)cc3)CC2)cc1	52
Cc1occc1-c1nnc(-c2cc([N+](=O)[O-])cc([N+](=O)[O-])c2)o1	-133*
CC(C)c1ccc(NC(=O)[C@H](Cc2c[nH]c3ccccc23)NC(=O)[C@@H]2Cc3ccccc3CN2)cc1	61
CCn1c2ccccc2c2cc(NC(=O)CN(C)CC(=O)Nc3ccc(N4CCOCC4)cc3)ccc21	-143*
CSc1ccc(/C=N/N2CCN(C)CC2)cc1	-95*
COC(=O)N/N=C\c1ccc(-c2cc(Cl)c(Cl)cc2Cl)o1	54
COC(=O)Cc1nc(NC(=O)c2cccs2)sc1C	-82*
CC1CCC(NC(=O)Cn2c(=O)[nH]c3ccsc3c2=O)CC1 (configuration not stated)	-130*
O=C(Nc1ccc2ccccc2n1)Nc1cccs1	-62*
COc1ccc2cc3cc(C(=O)NC4CC4)sc3nc2c1	57
O=C(/C=C/c1c(F)cccc1Cl)Nc1ncccn1	-228*
Cn1c2ccc(CC(=O)O)cc2c2cc(CC(=O)O)ccc21	-65*
SMILES	aSyn UTR act
Clc1ccc2c(N/N=C/c3cccnc3)ccnc2c1	-81*
CCOC(=O)c1ccc(Nc2nc(=O)c3cccnc3s2)cc1	-133*
COc1ccc(CCNC(=O)c2ccc(Cl)cc2Cl)cc1OC	-99*
CC(=O)[C@]1(O)Cc2c(O)c3c(c(O)c2[C@@H](O[C@H]2C[C@H](N)[C@H](O)[C@H](C)O2)C1)C(=O)c1ccccc1C3=O	110
c1ccc2c(c1)Nc1cc3ccccc3cc1S2	-135*
O=C(Cc1ccc(Br)cc1)Nc1ncc([N+](=O)[O-])s1	-105*
O=C(c1cccs1)N1CCN(c2nc3ccccc3s2)CC1	-66*
Cc1cc(C)n2c(Br)c(CSc3nc4ccccc4o3)nc2n1	-87*
COC(=O)CN1C(=O)S/C(=C/c2cc(C)n(C)c2C)C1=O	-167*
S=C(N/N=C/c1ccc2ncccc2c1)Nc1ccccc1	108
Cc1cc(NC(=O)Nc2ccc3c(ccn3C)c2)sn1	-121*
Cc1ccc2cc(NC(=O)c3cccc(F)c3)ccc2n1	-79*
CCc1ccc(-c2cn(C3CCCCC3)c(=S)[nH]2)cc1	-127*
CCOC(=O)c1cnc(Nc2nc3ccccc3o2)nc1CSc1nnc(C)s1	-86*
